Source: paper PMC5540273 (PLoS ONE, 2017)

These molecules were tested on T1, VPS34. Conditions: concentration: 1 μM, replicates: in singlicate; n = 1.
T1 construct: gene PIK3C3
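Further: KINOMEscan kinase panel screen.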

Row | Compound | %Inh [%]
1 | Clc1ccc(-c2cc(-c3c[nH]nc3-c3ccccn3)ccn2)cc1 [GW681251] | 0
2 | Fc1ccc(Nc2nccc(-c3c(-c4ccc(Cl)cc4)nn4ncccc34)n2)cc1F [GW829058] | 5
3 | CS(=O)(=O)CCNCc1ccc(-c2ccc3ncnc(Nc4ccc(OCc5ccccc5)c(Cl)c4)c3c2)o1.Cl [GW574783] | 18
4 | CN1c2ccc(-c3ccc(C(=O)NCCO)cc3)cc2-c2[nH]ncc2S1(=O)=O | 30
5 | CCc1nc(-c2cccc(N(C)S(=O)(=O)c3ccccc3)c2)c(-c2ccnc(Nc3ccc(N4CCN(C(C)=O)CC4)nc3)n2)s1 [GSK1645895] | 0
6 | Oc1ccc2ncnc(Nc3ccc(OCc4ccccc4)cc3)c2c1 [GI262866] | 0
7 | Cc1ccc(NC(=O)c2cccc(C#N)c2)cc1-c1ccc(C(=O)Nc2ccncc2)cc1 [GSK1398463] | 0
8 | CC(C)(C)OC(=O)NC1CCCN(c2cc(-c3ccc4c(N)n[nH]c4c3)nc(N)n2)C1 (stereo not drawn) [GSK2286096] | 0
9 | COc1ccc(Nc2nccc(N3CCC(NC(=O)Nc4ccc5c(c4)OCO5)C3)n2)cc1 (stereo not drawn) [GSK1379745] | 13
10 | COc1ccc(NC(=O)Nc2ccc(C)c(-c3ccc(C(=O)Nc4ccncc4)cc3)c2)cc1 [GSK1398475] | 0
11 | Cn1ccc2ncnc(Oc3ccc(NC(=O)Nc4cccnc4)c(Cl)c3)c21 | 0
12 | Fc1cccc(COc2ccc(Nc3ncnc4cc[nH]c34)cc2Cl)c1 | 18
13 | Cl.Cl.c1ccc(-c2cc3ccncc3cc2OC2CCNCC2)cc1 [GSK1122999] | 67
14 | Cc1cccc(-c2nc(Nc3ccc4[nH]nnc4c3)c3ccccc3n2)n1 [GW867587] | 0
15 | COc1cc2c(Nc3cccc(NC(=O)c4ccccc4)c3)ncnc2cc1OCCCN1CCOCC1 [GSK223810] | 0
16 | Nc1nccc2scc(-c3ccc4c(c3)CCN4C(=O)Cc3cc(F)ccc3F)c12 [GSK2587663] | 8
17 | COc1ccc(NC(=O)c2ccc(-c3cc(-c4nnc(C)o4)ccc3C)cc2)cc1 [GW595885] | 0
18 | FC(F)(F)c1ccc(-c2nn3ncccc3c2-c2ccnc(Nc3cccc(C(F)(F)F)c3)n2)cc1 [GW828205] | 8

Row | Compound | %Inh [%]
19 | NC(=O)c1sc(-n2cnc3ccccc32)cc1OCc1ccccc1F [GSK1024306] | 31
20 | Cl.O=S(=O)(c1cccc(F)c1)c1ccc(Nc2ncnc3cc(Br)sc23)cc1Cl [GSK306886] | 0
21 | CCCc1ccc(S(=O)(=O)NC2CCN(c3ccnc(Nc4ccc(OC)cc4)n3)C2)cc1 (stereo not drawn) [GSK1379737] | 36
22 | CCn1c(-c2ccncc2)nc2cnccc21 [SB-735216] | 25
23 | O=C(CCO)NCCn1ccc2ncnc(Nc3ccc(Oc4cccc(C(F)(F)F)c4)c(Cl)c3)c21 | 0
24 | Cl.Fc1ccccc1COc1ccc(Nc2ncnc3ccc(-c4nnc(C(F)(F)F)o4)cc23)cc1Cl [GW424170] | 0
25 | Cn1cc(-c2ccc3c(c2)CCN3C(=O)Cc2cccc(C(F)(F)F)c2)c2c(N)ncnc21 [GSK2606414] | 22
26 | CNc1nccc(-c2c(-c3ccc(F)cc3)ncn2C2CCN(C)CC2)n1 [SB-222903] | 0
27 | Cl.Cn1ccc(-c2cccc(Nc3ccnc4cc(-c5nccs5)ccc34)c2)n1 [GW525701] | 0
28 | Fc1ccc(-c2ncn(CCCNCc3ccccc3)c2-c2ccncc2)cc1 | 0
29 | C[C@@H]1CCN(C(=O)CO)C[C@@H]1N(C)c1ncnc2[nH]ccc12 | 0
30 | CC(C)(C)c1ccc(-n2cnc3c(N)ncnc32)cc1 [SKF-97263] | 0
31 | COc1ccc(-c2oc3ncnc(N)c3c2-c2ccc(OC)cc2)cc1 [SB-589132] | 17
32 | FC(F)(F)c1cc(Nc2nccc(-c3c(-c4ccc(Cl)cc4)nn4ncccc34)n2)ccc1Cl [GW829351] | 2
33 | O=C(Nc1ccccc1F)NC1CCN(c2ccnc(Nc3ccc(F)cc3)n2)C1 (stereo not drawn) [GSK1379722] | 0
34 | O=C(NCCCN1CCCC1=O)c1cnc(NCc2cc(Cl)ccc2Cl)nc1NC1CCNCC1 | 0
35 | Cl.c1ccc(Cn2ncc3cc(Nc4ncnc5ccccc45)ccc32)cc1 [GW273749] | 0
36 | Fc1cccc(COc2ccc(Nc3ncnc4sc(-c5ccc[nH]5)cc34)cc2Cl)c1 [GW707818] | 0

These molecules were tested on VRK2. Conditions: concentration: 1 μM, replicates: in singlicate; n = 1.

Row | Compound | %Inh [%]
37 | Clc1ccc(-c2cc(-c3c[nH]nc3-c3ccccn3)ccn2)cc1 [GW681251] | 11
38 | Fc1ccc(Nc2nccc(-c3c(-c4ccc(Cl)cc4)nn4ncccc34)n2)cc1F [GW829058] | 34
39 | CS(=O)(=O)CCNCc1ccc(-c2ccc3ncnc(Nc4ccc(OCc5ccccc5)c(Cl)c4)c3c2)o1.Cl [GW574783] | 42
40 | CN1c2ccc(-c3ccc(C(=O)NCCO)cc3)cc2-c2[nH]ncc2S1(=O)=O | 0
41 | CCc1nc(-c2cccc(N(C)S(=O)(=O)c3ccccc3)c2)c(-c2ccnc(Nc3ccc(N4CCN(C(C)=O)CC4)nc3)n2)s1 [GSK1645895] | 0
42 | Oc1ccc2ncnc(Nc3ccc(OCc4ccccc4)cc3)c2c1 [GI262866] | 0
43 | Cc1ccc(NC(=O)c2cccc(C#N)c2)cc1-c1ccc(C(=O)Nc2ccncc2)cc1 [GSK1398463] | 0
44 | CC(C)(C)OC(=O)NC1CCCN(c2cc(-c3ccc4c(N)n[nH]c4c3)nc(N)n2)C1 (stereo not drawn) [GSK2286096] | 0
45 | COc1ccc(Nc2nccc(N3CCC(NC(=O)Nc4ccc5c(c4)OCO5)C3)n2)cc1 (stereo not drawn) [GSK1379745] | 0
46 | COc1ccc(NC(=O)Nc2ccc(C)c(-c3ccc(C(=O)Nc4ccncc4)cc3)c2)cc1 [GSK1398475] | 0
47 | Cn1ccc2ncnc(Oc3ccc(NC(=O)Nc4cccnc4)c(Cl)c3)c21 | 0
48 | Fc1cccc(COc2ccc(Nc3ncnc4cc[nH]c34)cc2Cl)c1 | 13
49 | Cl.Cl.c1ccc(-c2cc3ccncc3cc2OC2CCNCC2)cc1 [GSK1122999] | 0
50 | Cc1cccc(-c2nc(Nc3ccc4[nH]nnc4c3)c3ccccc3n2)n1 [GW867587] | 20
51 | COc1cc2c(Nc3cccc(NC(=O)c4ccccc4)c3)ncnc2cc1OCCCN1CCOCC1 [GSK223810] | 10
52 | Nc1nccc2scc(-c3ccc4c(c3)CCN4C(=O)Cc3cc(F)ccc3F)c12 [GSK2587663] | 0
53 | COc1ccc(NC(=O)c2ccc(-c3cc(-c4nnc(C)o4)ccc3C)cc2)cc1 [GW595885] | 25
54 | FC(F)(F)c1ccc(-c2nn3ncccc3c2-c2ccnc(Nc3cccc(C(F)(F)F)c3)n2)cc1 [GW828205] | 0

Row | Compound | %Inh [%]
55 | NC(=O)c1sc(-n2cnc3ccccc32)cc1OCc1ccccc1F [GSK1024306] | 7
56 | Cl.O=S(=O)(c1cccc(F)c1)c1ccc(Nc2ncnc3cc(Br)sc23)cc1Cl [GSK306886] | 0
57 | CCCc1ccc(S(=O)(=O)NC2CCN(c3ccnc(Nc4ccc(OC)cc4)n3)C2)cc1 (stereo not drawn) [GSK1379737] | 4
58 | CCn1c(-c2ccncc2)nc2cnccc21 [SB-735216] | 0
59 | O=C(CCO)NCCn1ccc2ncnc(Nc3ccc(Oc4cccc(C(F)(F)F)c4)c(Cl)c3)c21 | 0
60 | Cl.Fc1ccccc1COc1ccc(Nc2ncnc3ccc(-c4nnc(C(F)(F)F)o4)cc23)cc1Cl [GW424170] | 0
61 | Cn1cc(-c2ccc3c(c2)CCN3C(=O)Cc2cccc(C(F)(F)F)c2)c2c(N)ncnc21 [GSK2606414] | 20
62 | CNc1nccc(-c2c(-c3ccc(F)cc3)ncn2C2CCN(C)CC2)n1 [SB-222903] | 16
63 | Cl.Cn1ccc(-c2cccc(Nc3ccnc4cc(-c5nccs5)ccc34)c2)n1 [GW525701] | 7
64 | Fc1ccc(-c2ncn(CCCNCc3ccccc3)c2-c2ccncc2)cc1 | 13
65 | C[C@@H]1CCN(C(=O)CO)C[C@@H]1N(C)c1ncnc2[nH]ccc12 | 0
66 | CC(C)(C)c1ccc(-n2cnc3c(N)ncnc32)cc1 [SKF-97263] | 9
67 | COc1ccc(-c2oc3ncnc(N)c3c2-c2ccc(OC)cc2)cc1 [SB-589132] | 56
68 | FC(F)(F)c1cc(Nc2nccc(-c3c(-c4ccc(Cl)cc4)nn4ncccc34)n2)ccc1Cl [GW829351] | 56
69 | O=C(Nc1ccccc1F)NC1CCN(c2ccnc(Nc3ccc(F)cc3)n2)C1 (stereo not drawn) [GSK1379722] | 16
70 | O=C(NCCCN1CCCC1=O)c1cnc(NCc2cc(Cl)ccc2Cl)nc1NC1CCNCC1 | 70
71 | Cl.c1ccc(Cn2ncc3cc(Nc4ncnc5ccccc45)ccc32)cc1 [GW273749] | 0
72 | Fc1cccc(COc2ccc(Nc3ncnc4sc(-c5ccc[nH]5)cc34)cc2Cl)c1 [GW707818] | 26
